# Data taken from PMC7819943, “Rice protein-binding microarrays: a tool to detect cis-acting elements near promoter regions in rice”.
# In all, about 39,000 sequences were measured (“fluorescence intensity (a.u.)”: median about 4,300, highest 2% from about 39,000 on). This is one part of a sample in which the highest values are shown more often than they occur.
# Target: T1, OsSMF1 (Oryza sativa, UniProt Q6ZLB0 1-436)
# T1 sequence: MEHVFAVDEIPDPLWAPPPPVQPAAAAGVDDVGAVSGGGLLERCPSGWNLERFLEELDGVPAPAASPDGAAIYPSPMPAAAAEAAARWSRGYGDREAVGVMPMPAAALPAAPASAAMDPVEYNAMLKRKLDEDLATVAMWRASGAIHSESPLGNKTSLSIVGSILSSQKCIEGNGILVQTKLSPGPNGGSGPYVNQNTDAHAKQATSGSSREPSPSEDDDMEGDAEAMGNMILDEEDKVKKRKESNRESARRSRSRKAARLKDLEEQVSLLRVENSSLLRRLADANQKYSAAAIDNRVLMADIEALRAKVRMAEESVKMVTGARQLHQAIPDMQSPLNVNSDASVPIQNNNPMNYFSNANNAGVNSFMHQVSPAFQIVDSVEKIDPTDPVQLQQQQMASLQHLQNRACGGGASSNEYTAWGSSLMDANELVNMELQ
# Assay: protein-binding microarray (RPBM); PBS, 2% BSA, 51.3 ng/ul salmon testes DNA, 50 uM zinc acetate, 200 nM TF, 25 C, 1 h; high values mean tight binding
# Conditions: protein: recombinant; tags: N-terminal polyhistidine and DsRed monomer fusion (pET32a); chain copies: 2; label: CyDye5-dUTP incorporated in the synthesized complementary strand; 3' TTTTT single-stranded linker to array surface; dsDNA, one strand shown
# Outline: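 Binding signal here means per-feature fluorescence intensity in arbitrary units. The values were read on an Axon 4000B scanner after a custom Agilent array, double-stranded by primer extension with Cy5-dUTP, was incubated with 200 nM protein at 25 °C for 1 h in PBS with 2% BSA, salmon testes DNA and 50 µM zinc acetate, then washed. The proteins were transcription factors with an N-terminal polyhistidine tag and DsRed, expressed in E. coli BL21-CodonPlus and purified on Ni–NTA.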
row,Sequence,binding signal
1,TTTGAGCGCCGCTCGACTATGTCATGAAGCAACGTGGCACCGGAGTCACCTAGTGCAG,7750 fluorescence intensity (a.u.)
2,TTTAGATGGCGGTTTTGGCTGACGTGGCGTCTACGTGACGCGGAGTCACCTAGTGCAG,30700 fluorescence intensity (a.u.)
3,GAGGTACCGGCCGTACGCGCCGCGGAGGCGGACGTAGGGCCGGAGTCACCTAGTGCAG,31200 fluorescence intensity (a.u.)
4,CATGCCAGGTCAGTCGGCATCCATGAAGACTGCACTGCACCGGAGTCACCTAGTGCAG,42600 fluorescence intensity (a.u.)
5,TTGTACAGCAGCGTGCTTCCATATGAGGAAATCCACTTCTCGGAGTCACCTAGTGCAG,44200 fluorescence intensity (a.u.)
6,AATCCGAGTAGTCATTGTCGTTTCCATGCAGAATTATGGTCGGAGTCACCTAGTGCAG,4030 fluorescence intensity (a.u.)
7,AACCTCCATCTCCCGCCCAGTGCCGCCGCGCCACGTCACCCGGAGTCACCTAGTGCAG,39100 fluorescence intensity (a.u.)
8,CGCTCATGAAGCTCCTTCCCTACGCGCGCTCGCCGAATCGCGGAGTCACCTAGTGCAG,44000 fluorescence intensity (a.u.)
9,CCCCAATCCTCGCATGCCAACTCACCTGTGTTGCTTTTGCCGGAGTCACCTAGTGCAG,7550 fluorescence intensity (a.u.)
10,CTATAATTTAAACATGTAAAGTTTACGTGTATATAAATTTCGGAGTCACCTAGTGCAG,3160 fluorescence intensity (a.u.)
11,TTATACATGCTCACGTGGCTATGTCATTGCCCTGGGTGGGCGGAGTCACCTAGTGCAG,12000 fluorescence intensity (a.u.)
12,GGGACGAGAGGAGCAACGCGCGGGCGCCGGCTGGCAAGAGCGGAGTCACCTAGTGCAG,3960 fluorescence intensity (a.u.)
13,ATGCATCTAAGCATATTAGCTATATACCACATCATTTTCACGGAGTCACCTAGTGCAG,4780 fluorescence intensity (a.u.)
14,CGTGAGCGGGTGGTGGTGGTGATGGCGTTCGCGGTGGCGACGGAGTCACCTAGTGCAG,3520 fluorescence intensity (a.u.)
15,AGCAGTAACCACGAAAGCGCTCGGCTCCACACGCCACGCACGGAGTCACCTAGTGCAG,3280 fluorescence intensity (a.u.)
16,ATTGCGCAGGCGCAGCAATATTGAATGGCCCAAATGCTAGCGGAGTCACCTAGTGCAG,23800 fluorescence intensity (a.u.)
17,GGGGCCACATCGTCAGTGAAACGGACGGGTATAGGGTTAGCGGAGTCACCTAGTGCAG,3270 fluorescence intensity (a.u.)
18,GGTGTGTGTATGTGTTTATATGGTGAGTGTACACACGTTGCGGAGTCACCTAGTGCAG,3150 fluorescence intensity (a.u.)
19,CTCGGCTGTTGCGCCTTCGTTTTGCACCGAGGCTGTGCTACGGAGTCACCTAGTGCAG,55500 fluorescence intensity (a.u.)
20,CATTTTGTACTTTGACAAGTATTTAATATTTGCCAGTAGTCGGAGTCACCTAGTGCAG,65100 fluorescence intensity (a.u.)
21,TCAGAATGCGTGTGATGTAAAAGTTCGAGAAGACTTTGTTCGGAGTCACCTAGTGCAG,3210 fluorescence intensity (a.u.)
22,AGTCGCACGCCAAGTGTTTGTTGTTTTGCCAAGCAAGATGCGGAGTCACCTAGTGCAG,3520 fluorescence intensity (a.u.)
23,AGTTGGCGTGGATGGCCACGATTCTGGACCCGGGGTTGCCCGGAGTCACCTAGTGCAG,3600 fluorescence intensity (a.u.)
24,TCCCCAAGTCAGTCAATGCCATCACTGTCATCTGCTCTCACGGAGTCACCTAGTGCAG,3200 fluorescence intensity (a.u.)
25,ATACCGGTGCGTTACAACGAGGTGAATGTTATTTTAATTTCGGAGTCACCTAGTGCAG,25200 fluorescence intensity (a.u.)
26,GCGAACACTGAGGTGTTGACGTTGCGCTCCGCCTCGCTGTCGGAGTCACCTAGTGCAG,3840 fluorescence intensity (a.u.)
27,GATAGGCAAAGCTTCGAACTTTGGGCTGAAAACAAATTTTCGGAGTCACCTAGTGCAG,28400 fluorescence intensity (a.u.)

row,Sequence,binding signal
1,CGCGCCGTCGTCCAGCCACCGTCACGCCGCGCGGGGCGCCCGGAGTCACCTAGTGCAG,3830 fluorescence intensity (a.u.)
2,AGTAGAGAGATCTTGACAAAGTCATCGGTGATGAAGTCGACGGAGTCACCTAGTGCAG,3570 fluorescence intensity (a.u.)
3,TATACAAGTCAGCTGCTGCTCGATCTTGTCATGAGAGCCCCGGAGTCACCTAGTGCAG,5140 fluorescence intensity (a.u.)
4,TGCCGCCGCCGTCGTCACCGTCGCCGCCTCCGTGCTCATGCGGAGTCACCTAGTGCAG,6030 fluorescence intensity (a.u.)
5,AGGTTCGCAGTTCCACGCATCCCACCATCACCACACCACGCGGAGTCACCTAGTGCAG,5160 fluorescence intensity (a.u.)
6,CCAGTAATCCTCCTCCTGCTGCCTCAGCTCCTCTTCTGTACGGAGTCACCTAGTGCAG,50800 fluorescence intensity (a.u.)
7,CGACGTCGGCGAGGGAGGGCTTCCTGGGCACGTCGGCGAGCGGAGTCACCTAGTGCAG,3150 fluorescence intensity (a.u.)
8,ACCAAAATTCTCATATCTCTCAACTAAACAAAACTCTTAACGGAGTCACCTAGTGCAG,3300 fluorescence intensity (a.u.)
9,GGATGCATGCATGCTGATGATGTCAGGCTGATACGTGCGTCGGAGTCACCTAGTGCAG,7340 fluorescence intensity (a.u.)
10,TGTCAGTTGGCGAGGGATGCACTGATGACTATGCTAGTGCCGGAGTCACCTAGTGCAG,4860 fluorescence intensity (a.u.)
11,TTGCTTGCGAGCAAAGGTGGAGTTCATGCCCTCATCATATCGGAGTCACCTAGTGCAG,3710 fluorescence intensity (a.u.)
12,GTGAGACTGGCGAGGCCCTTCTTGCGTGGCGCTGCAAGCTCGGAGTCACCTAGTGCAG,7600 fluorescence intensity (a.u.)
13,AAGCGCACGCACACATATGCCACGCATTGACGCATGGCACCGGAGTCACCTAGTGCAG,5630 fluorescence intensity (a.u.)
14,AGTGGCAGGGGTGTGGGGATTGCCGGCTTGCCGCGGAGGACGGAGTCACCTAGTGCAG,3530 fluorescence intensity (a.u.)
15,CCACCATGGCATGCCACGTCAACACACAGAGTGGGTTGGACGGAGTCACCTAGTGCAG,17900 fluorescence intensity (a.u.)
16,ACCACACCTTGTCAAAACTTCAGTAACAGCAGAAGTTACACGGAGTCACCTAGTGCAG,3140 fluorescence intensity (a.u.)
17,TCTTCTGAATGCTCACAATGACGCCATCCTCATCAGCCGCCGGAGTCACCTAGTGCAG,4480 fluorescence intensity (a.u.)
18,AGCTGTGCCAACGAGCCCTTAATTAGTTATTATCTCTTCTCGGAGTCACCTAGTGCAG,44600 fluorescence intensity (a.u.)
19,TTCTCTTCCAAAGGAAATGTATAAATCCACCATTAACTTTCGGAGTCACCTAGTGCAG,19900 fluorescence intensity (a.u.)
20,TAAAGTAGTTTTACACGTAAATCAGATGCTGACGTCAGCGCGGAGTCACCTAGTGCAG,48600 fluorescence intensity (a.u.)
21,AAATGGCCTTGCACACCTTGTCATTGAAATTAAGAACAAACGGAGTCACCTAGTGCAG,6400 fluorescence intensity (a.u.)
22,GCAGGAGCAAAGCGCTTACTTTTGCCTCACACTGTATAGTCGGAGTCACCTAGTGCAG,45400 fluorescence intensity (a.u.)
23,TGGTTGTATTAGGTTAATAAGCCACGTCAGTGAAAAGCACCGGAGTCACCTAGTGCAG,16100 fluorescence intensity (a.u.)
24,TATGTTGAGTTTGAATTTGTATATTTATGAAATGGCATATCGGAGTCACCTAGTGCAG,33000 fluorescence intensity (a.u.)
25,CTGTGAGTTCGTTGTCTGAGTGAGAGCTGGACGTGCTGCACGGAGTCACCTAGTGCAG,33000 fluorescence intensity (a.u.)
26,GGTTTTAACCCCGATTTCGTTCGACGTGGCGGCTGAGTCACGGAGTCACCTAGTGCAG,10800 fluorescence intensity (a.u.)
27,AAACACTGAAATTTTAGCATCACGAAGTTCTCACCGAGACCGGAGTCACCTAGTGCAG,5200 fluorescence intensity (a.u.)
